Experimental findings from PubChem BioAssay AID651812 (National Center for Advancing Translational Sciences (NCATS), 2012) are described below.

The whole screen tested about 2,100 compounds, of which about 650 (31%) were called active. Roughly 16% stayed inconclusive and do not appear here. Calls follow the shape of the dose curve; as a rule, active = well fitted inhibition curve with a large enough effect; inconclusive = small, poorly fitted or top-dose-only effect; inactive = flat fitted curve, though single readings scatter. The list shows a part of the results. A call without a number means that no potency is given here.
Potency is read from the fitted curve at half-maximal effect.

This assay in a line: qHTS for inhibitors of Vif-A3G interactions: Cherry picks. Also: nearly all actives have a fitted effect of over 80% in size. Particulars: HeLa A3G-eYFP + Vif (tagged APOBEC3G with the HIV-1 protein that degrades it), 24 h; Potency: eYFP fluorescence increase; series mostly up to 36.9 µM. An excerpt:
The recent discovery and characterization of host restriction factors, which provide a potent defense to invading retroviruses, has provided new targets for antiviral drug development. APOBEC3G (A3G) and APOBEC3F (A3F) are potent cytidine deaminases that block HIV-1 replication; HIV-1 expresses the Vif protein, which counteracts A3G and A3F by binding to them and inducing their proteasomal degradation. The Vif-A3G and Vif-A3F interactions provide two potential targets for development of small molecules which can interfere with the ability of Vif to degrade A3G or A3F. […] To identify inhibitors that can interfere with Vif mediated degradation of A3G and A3F, we have developed Hela cell lines that stably express A3G or A3F tagged with eYFP at the C-terminal end (A3G-eYFP or A3F-eYFP, respectively) and Vif. In the absence of an inhibitor, Vif induces degradation of A3G-eYFP and A3F-eYFP, and the cells are not fluorescent. In the presence of an inhibitor, it is expected that Vif will be unable to degrade A3G-eYFP and/or A3F-eYFP, resulting in an increase in yellow fluorescence. In this assay, Vif A3G was screened against the cherry picks ordered from the MLSMR. NIH Chemical Genomics Center [NCGC] NIH Molecular Libraries Probe Centers Network [MLPCN] MLPCN Grant: MH093245 Assay Submitter (PI): Vinay Pathak, National Cancer Institute
A3G-Vif cells were harvested from T225 flask and resuspended in phenol free OPTI-MEM medium with 5% FBS. Then 5 uL of 140,000 cells/mL resuspended cells was dispensed into each well of low base Aurora COC 1,536-well plates (black walled, clear bottom) using a Multidrop Combi dispenser. After overnight culture at 37 deg C with 5% CO2, a total of 23 nL of compounds at 5 selected concentrations from the NPC or positive control (2 mM stock of MG132) in DMSO was transferred to each well of the assay plate using a pintool (Kalypsys, San Diego, CA), and the plates were further incubated at 37 deg C with 5% CO2 for 24 hours. After that, the plates were measured on Acumen Explorer (TTP Lab Tech). The fluorescence was detected by 488 nm/Ex and […].
On to `Cc1ccccc1NC(=O)CSc1nc2cc3c(cc2cc1C)CCC3`, for which the Potency result was “inactive”.

For `NC(=S)N/N=C/c1cccc(O)c1O`, the Potency result was “inactive”. On to `COc1cc(OC)c(/C=C/c2ccc3ccccc3[n+]2C)c(OC)c1`, for which the Potency is 10.3 µM (active).

In the case of `COc1ccc(/C=N/NC(=O)c2[nH]nc3c2CCc2ccccc2-3)cc1OC`, the Potency entry was “inactive”. Turning to `COc1ccc2oc(=Nc3ccccc3)c(-c3nc4ccccc4[nH]3)cc2c1`, the Potency result is “inactive”. Take `CCc1cccc2cc3c(N)c(C(=O)Nc4ccc(S(=O)(=O)N5CCCC5)cc4)sc3nc12`: the Potency is 4.98 µM (active). For the compound `Cc1cc(=O)oc2cc(OCC(=O)N3c4ccccc4CC3C)ccc12` (stereo not given), the Potency entry was “inactive”. For the compound `CCCCN1C(=O)/C(=C2/Sc3ccccc3N2C)S/C1=N\c1ncn[nH]1`, the Potency is 18.4 µM (active).

For `COc1cc(C(=O)NCCOc2cc(C)cc(C)c2)c(Br)c(OC)c1OC`, the Potency result is “inactive”. In the case of `COc1cccc(N2CC(O)=C(c3nc4ccccc4c(=O)[nH]3)C2=N)c1`, the Potency result is “inactive”.

On to `O=c1[nH]c(-c2cccnc2)nc2sc(-c3ccccc3)cc12`, for which the Potency result is “inactive”. Take `CCOC(=O)c1cnc(-n2nc(C)cc2C)nc1NNc1cc(C)nc(-c2ccccc2)n1`: the Potency result was “inactive”. Take `CN(C)c1ccc(C=C2SC(=S)NC2=O)cc1`: the Potency is 11.2 µM (active). Regarding `O=C(COc1ccccc1)NC(=S)Nc1cccc2c(O)cccc12`, the Potency result was “inactive”. The result for `Cn1nnnc1SCc1nc2scc(-c3ccc(Cl)cc3)c2c(=O)[nH]1` reads “inactive”; that for `Cc1[nH]c2ccccc2c1/C=C/c1ccc2ccccc2n1`, 18.4 µM (active); that for `COc1ccc(-c2coc3cc4oc(=O)cc(-c5ccccc5)c4cc23)cc1F`, “inactive”. For `COc1ccc(-n2cc3c(-c4cccc(Br)c4)nnc(C)c3n2)cc1`, the Potency result is “inactive”. On to `CCCSc1ncc(Cl)c(C(=O)Nc2sc3c(c2C(N)=O)CCCC3)n1`, for which the Potency is 11.6 µM (active). Then `C=CCOc1c(Cl)cc(C(=S)N2CCCC2)cc1OCC`, with “inactive”. For the compound `c1ccc(N=NC2=NN(c3ccccc3)CS2)cc1`, the Potency entry is “inactive”. `COC(=O)C1C2CC3c4[nH]c5cc(OC)ccc5c4CCN3CC2CC(OC(=O)CC(C)=O)C1OC` (stereo not given): the Potency is 18.4 µM (active). Regarding `O=C(Nc1nc2c(F)cccc2s1)c1ccc([N+](=O)[O-])o1`, the Potency entry is “inactive”.

`CCN(Cc1ccccc1)c1ccc(/C=C(\C#N)c2ccccn2)cc1`: the Potency entry was “inactive”.

With `Cn1cccc1/C=C1\SC(=O)N(c2ccc(O)cc2)C1=O`, the Potency was 20.6 µM (active). On to `Cc1cccc(C)c1OCCNC(=O)C(=O)NCc1ccco1`, for which the Potency entry is “inactive”.

As to `O=S(=O)(Nc1nc2ccccc2nc1OCC(F)(F)F)c1cccs1`, the Potency entry was “inactive”.

As for `COC(=O)C1=C(Nc2ccc(C)cc2)C=C(C)C(C(=O)OC)C1c1cccc(OC)c1` (stereo not given), the Potency result was “inactive”.

Take `C=C(C)CNC(=S)NNC(=O)c1ccco1`: the Potency entry was “inactive”. Take `COc1ccc2nc(SCC(=O)Nc3ccc4sc(C)nc4c3)c(C#N)cc2c1`: the Potency was 20.6 µM (active). Regarding `CCn1c(/C=C/c2ccc([N+](=O)[O-])o2)nc2ccccc2c1=O`, the Potency was 11.6 µM (active). Then `COC(=O)[C@@H]1Cc2c([nH]c3ccccc23)C(C)(C)N1C(=O)CCl`, with “inactive”; and `CC1Sc2ccc(C(=O)NCc3ccccn3)cc2NC1=O` (stereo not given), with “inactive”. Then `O=C(N/N=C/c1ccsc1)c1cc(-c2cccs2)nc2ccccc12`, with “inactive”; and `O=C(N/N=C/c1ccc2c(c1)OCO2)c1cc(-c2ccco2)nc2ccccc12`, with “inactive”; and `COc1cccc(C(=O)N/N=C/C(Br)=C/c2ccccc2)c1`, with “inactive”. Take `Cc1cc(C)cc(NC(=O)Cn2cc(C(=O)C3CCCCC3)c3ccccc32)c1`: the Potency was 20.6 µM (active).

As for `CC(=O)Oc1ccc(N2C(=O)c3cccc4c([N+](=O)[O-])ccc(c34)C2=O)cc1`, the Potency is 1.46 µM (active). Regarding `Cc1cc(C)cc(NC2=NC3(CCCCC3)N=C(N)N2)c1`, the Potency entry was “inactive”.

In the case of `CC(C)n1cc(NC(=O)c2cc(-c3ccccc3)on2)cn1`, the Potency result was “inactive”. Take `COc1ccc(S(=O)(=O)Nc2cccc3ccccc23)cc1`: the Potency entry is “inactive”. For the compound `O=C(/C=C/c1ccco1)NC(=S)Nc1ccc(N2CCCC2)cc1`, the Potency result was “inactive”. `O=C(c1ccccc1F)n1c2c(c3ccccc31)CCCC2`: the Potency result is “inactive”. For `CCOC(=O)C1C(=O)C=C(/C=C/c2ccc(N(C)C)cc2)CC1c1ccccc1` (stereo not given), the Potency is 6.51 µM (active). With `Oc1sc(C=Nc2ccc(F)cc2)c2ccccc12`, the Potency is 2.91 µM (active). For `COc1ccccc1NS(=O)(=O)c1cc([N+](=O)[O-])ccc1N/N=C/c1sc(N2CCOCC2)nc1-c1ccccc1`, the Potency was 2.06 µM (active). As to `CCCOc1ccccc1C1CC(=O)Nc2cc3c(cc21)OCO3` (stereo not given), the Potency result is “inactive”. For `Cc1ccc(C(=O)O)cc1Nc1nc2ccccc2n2nnnc12`, the Potency result is “inactive”.

Regarding `O=C(Nc1cc(Cl)cc2c1-c1ccc(Cl)cc1C2O)C(Cl)Cl` (stereo not given), the Potency result was “inactive”.

`CC(=O)Nc1cccc(-c2ccnc3c2CC(C(=O)Nc2ccc4c(c2)OCO4)O3)c1` (stereo not given): the Potency entry is “inactive”. As for `COc1ccc(C(=O)Nc2cc(C(C)=O)c(/C=C/N(C)C)oc2=O)cc1`, the Potency is 15.8 µM (active). `CCN1C(=O)/C(=C/C=C2\N(CC)c3cc(S(=O)(=O)N(C)C)ccc3N2c2ccccc2)SC1=S`: the Potency is 4.44 µM (active).

Consider `Cc1ccc(/C=N/NC(=O)c2ccc3ccccc3c2)s1`, for which the Potency entry was “inactive”. On to `Cc1sc2ncnc(SCC(=O)NC(C)(C)C)c2c1C`, for which the Potency entry was “inactive”.

Take `Cc1c(N=C2N=C(NC(=O)c3cccs3)c3ccccc32)c(=O)n(-c2ccccc2)n1C`: the Potency was 14 µM (active). For `CC[n+]1ccccc1/C=C/c1ccc(N(C)C)cc1`, the Potency is 18.4 µM (active). `CC1=C/C(=C\C=C(C#N)C#N)N(C)c2ccccc21`: the Potency is 2.59 µM (active). For `CCN1/C(=C/c2cccc[n+]2C)Sc2ccc(OC)cc21`, the Potency is 16.4 µM (active). Regarding `CCCNC(=O)c1ccccc1NC(=O)c1ccc2c(c1)NC(=O)C(C)S2` (stereo not given), the Potency entry is “inactive”. Take `CCOC(=O)c1cc2n(c1/N=C/N(C)C)-c1ccccc1C2=O`: the Potency was 20.6 µM (active).

On to `CN1C(=S)N(c2cccnc2)C(=O)/C1=C\c1ccc(N(C)C)cc1`, for which the Potency was 15.8 µM (active). The result for `O=c1oc2c3c4c(cc2c(C(F)(F)F)c1CCN1CCOCC1)CCCN4CCC3` reads 7.31 µM (active); that for `Cc1ccc(C2=NN(C(=O)c3cccs3)C(c3ccccc3O)C2)cc1` (stereo not given), “inactive”; that for `Fc1cccc(F)c1/C=N/NC(=S)Nc1cccnc1`, “inactive”. `Cc1ccc(NC(=O)C(=Cc2ccc(C(=O)O)cc2)C(=O)Nc2ccc(C)cc2C)c(C)c1`: the Potency entry is “inactive”.
